Test results from PMC4336329 (PLoS ONE, 2015).
Out of some 310,000 compounds screened, about 14,000 (4.5%) showed an effect of 50% or more. Effects have a minus sign here. The full list was thinned out, with strong results kept by preference.

Target: human ether-à-go-go-related gene (hERG) potassium channel (human, UniProt Q12809)
Assay: primary screen, population patch clamp on CHO cells stably expressing hERG; higher = less effect of the substance
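Note: peak tail current of the secondary pulse compared with the same well before compound.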

human ether-à-go-go-related gene (hERG) potassium channel, sequence (Q12809 whole entry, looked up): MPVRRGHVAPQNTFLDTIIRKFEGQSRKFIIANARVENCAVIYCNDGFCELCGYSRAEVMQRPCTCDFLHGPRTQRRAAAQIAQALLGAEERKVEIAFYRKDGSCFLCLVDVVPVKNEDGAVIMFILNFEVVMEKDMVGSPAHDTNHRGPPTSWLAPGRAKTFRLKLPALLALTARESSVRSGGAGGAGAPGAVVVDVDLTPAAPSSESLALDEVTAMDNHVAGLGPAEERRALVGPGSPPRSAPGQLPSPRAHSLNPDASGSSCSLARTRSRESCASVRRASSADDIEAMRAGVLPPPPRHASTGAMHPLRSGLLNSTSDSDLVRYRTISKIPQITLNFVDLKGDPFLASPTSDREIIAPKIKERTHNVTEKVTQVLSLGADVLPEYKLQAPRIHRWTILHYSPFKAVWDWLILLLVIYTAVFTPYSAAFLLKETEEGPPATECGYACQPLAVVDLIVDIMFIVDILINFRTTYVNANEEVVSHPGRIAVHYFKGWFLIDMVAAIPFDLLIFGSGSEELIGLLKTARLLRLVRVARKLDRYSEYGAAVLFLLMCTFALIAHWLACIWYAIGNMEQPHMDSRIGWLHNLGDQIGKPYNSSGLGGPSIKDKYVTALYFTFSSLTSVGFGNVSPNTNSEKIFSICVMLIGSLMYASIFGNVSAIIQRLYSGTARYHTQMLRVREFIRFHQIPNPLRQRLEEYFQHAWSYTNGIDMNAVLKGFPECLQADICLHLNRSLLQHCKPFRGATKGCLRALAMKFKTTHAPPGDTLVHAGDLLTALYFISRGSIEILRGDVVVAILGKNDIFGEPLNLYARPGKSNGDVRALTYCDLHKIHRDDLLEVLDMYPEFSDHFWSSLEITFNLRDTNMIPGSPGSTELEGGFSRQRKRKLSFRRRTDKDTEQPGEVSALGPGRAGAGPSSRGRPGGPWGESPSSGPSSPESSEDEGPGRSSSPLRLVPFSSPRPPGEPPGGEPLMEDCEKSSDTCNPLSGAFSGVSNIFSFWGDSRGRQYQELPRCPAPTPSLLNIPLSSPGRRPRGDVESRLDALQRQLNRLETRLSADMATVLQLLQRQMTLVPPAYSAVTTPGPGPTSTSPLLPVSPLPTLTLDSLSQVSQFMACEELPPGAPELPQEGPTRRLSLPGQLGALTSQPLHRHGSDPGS

SMILES | hERG current change (%, negative = inhibition) at 10uM [%]
CC1CCN(S(=O)(=O)c2cccc(C(=O)N3CCN(c4ccc(F)cc4)CC3)c2)CC1 | -65.4
O=C(CN1CCCN(S(=O)(=O)c2ccc(F)cc2)CC1)Nc1ccccc1Br | -49.1
CN(C)S(=O)(=O)c1cccc(NC(=O)CNC2CCCCC2)c1.O=C(O)C(=O)O | 5.24
Cn1nc(-c2ccc(N3CCOCC3)c(NS(=O)(=O)c3ccccc3)c2)c2ccccc2c1=O | -15.6
O=C(N/N=C/c1ccc(OC2CSC2)cc1)c1ccccc1 | -13.6
COc1ccc(C2SCC(C(=O)NCc3ccc(F)cc3)N2C(C)=O)cc1 (stereo not shown) | -20.2
CNC(=O)CSc1nc2nn(-c3ccccc3)c(=O)c-2c2n1CCCCC2 | -37.2
COC(=O)c1ccc2c(c1)C(=O)/C(=C/c1ccc(O)cc1)O2 | 18.2
CCOC(=O)C1CCCCN1S(=O)(=O)c1cc2c(cc1C)NC(=O)CO2 (stereo not shown) | -19.8
COc1ccccc1C(=O)NC(=O)CSc1nc2nc(C)cc(C)n2n1 | 0.704
O=C(c1ccccc1)N1CCCCC(Sc2nnc3ccccn23)C1=O (stereo not shown) | 5.24
COc1ccc(C(=O)NC2CCCN(Cc3ccc(Cl)cc3)C2)c(OC)c1 (stereo not shown) | -79.5
COc1ccc2c(c1)c(CC(=O)Nc1ccc(C)cc1)c(C)n2C(=O)c1ccc(Cl)cc1 | -20.4
CCOC(=O)[C@H]1[C@H]2COc3ccc(C)cc3[C@@H]2N2C(=O)CN(Cc3ccc(C)cc3)C(=O)[C@@]12C | 4.36
Cc1nc(=O)c(-c2ccccc2)c(C)n1-c1ccc(O)cc1 | 9.6
O=C1C2CCCN2C(=O)N1CCN1CCN(CCO)CC1 (stereo not shown) | -5.52
N#Cc1ccc(OCC(=O)NCCN2CCOCC2)cc1 | -11.7
Cc1ccc(NC(=O)COC(=O)CCC(=O)c2cccs2)cc1 | -6.94
CC1CCCCN1CCCn1c(=S)[nH]c2ccccc2c1=O (stereo not shown) | -46.4
O=C(Nc1ccc(N2CCOCC2)c(Cl)c1)c1cccc(F)c1 | -21.2
O=C(CSc1nc2c(c(=O)n1-c1ccc(Cl)cc1)SCC2)N1CCCC1 | -17.4
Cn1cc(CN2CCC(Oc3ccc(C(=O)N4CCCCC4)cc3)CC2)cn1 | 8.81
Cc1cccc(N2CCN(CC(O)COc3ccc(Cl)cc3)CC2)c1 (stereo not shown) | -41.3

SMILES | hERG current change (%, negative = inhibition) at 10uM [%]
O=C(Nc1ccc(Oc2cccnc2)cc1)C1CCN(Cc2ccccc2)CC1 | -75.1
COc1ccc(Cc2nnc(Nc3ccccc3)s2)cc1Br | 13.9
Cc1ccc(NC(=O)CSc2nc3ccccc3c(=O)n2CCCC(=O)NCC2CCCO2)cc1 (stereo not shown) | -0.641
NC(=O)N/N=C/c1ccccc1OCC(=O)NCc1ccccc1 | -3.76
OC(CNCc1ccccc1)c1ccccc1 (stereo not shown) | 4.68
Cc1c(C)c2ccc(OC(C)C(=O)NC3CCN(Cc4ccccc4)CC3)cc2oc1=O (stereo not shown) | -54.2
Cc1cc(C(F)(F)F)n2ncc(-c3cccc(Br)c3)c2n1 | 22.6
COC(=O)C1=C(C(=O)OC)[C@@H]2N(C)c3ccc(OC)cc3[C@@]23C[C@@H](C(=O)OC)N(C(=O)c2ccco2)C3=N1 | -50.6
O=C(NNS(=O)(=O)c1ccccc1)c1cc2cc3ccccc3nc2s1 | -10.4
CCCNC(=O)c1oc2ccc3c(c2c1C)C=CC(C)(C)O3 | 0.704
Cc1ccc(N(Cc2cc(=O)[nH]c3ccccc23)C(=O)c2ccco2)cc1 | -34.4
O=C(OCc1cc(=O)n2cc(Br)ccc2n1)C1COc2ccccc2O1 (stereo not shown) | -15.5
O=C(NCC1CCCO1)C1CCN(C2CCN(Cc3cccs3)CC2)CC1 (stereo not shown) | -64.2
CCCn1c(C(CO)Nc2nc(C)cs2)nc2ccccc21 (stereo not shown) | -5.83
O=C(Nc1ccn(-c2ccccc2)n1)c1ccc(Cl)cc1 | -8.56
COc1cc(NC(=O)c2cc3ccccc3cc2OC)ccc1NC(=O)c1cccs1 | 9.15
CCC1=Nc2cc(C(=O)O)ccc2Sc2ccccc21 | 21.2
NS(=O)(=O)c1ccc(N2C(=O)C(=O)/C(=C(/O)c3ccccc3)C2c2ccc(Cl)cc2)cc1 (stereo not shown) | 18.1
COc1ccc(Cl)cc1NC(=O)CN(C)C(=O)c1ccc(N2CCCCC2)c([N+](=O)[O-])c1 | -18.8
OCC1(Cc2ccccc2)CCCN(Cc2cnn(-c3ccccc3)c2)C1 (stereo not shown) | -59.4
Cc1ccc(S(=O)(=O)N(C)CC(=O)O/N=C(\N)c2cccc([N+](=O)[O-])c2)cc1 | -66.8
CC(/C=N/Nc1nncc(=O)[nH]1)=C\c1ccccc1 | 3.08
C[C@H](NC(=O)c1cc2c(cn1)[nH]c1ccccc12)C(=O)O | 18.4
